# Measured values taken from ChEMBL document CHEMBL4513216, “Probing the Open Global Health Chemical Diversity Library for Multistage-Active Starting Points for Next-Generation Antimalarials” (ACS Infect Dis, 2020).
# Among all 69,000 compounds or so, about 8,600 (12%) showed an effect of 50% or more. The full list was thinned out, with strong results kept by preference.
# System: Plasmodium berghei
# Experiment: Screen against P. berghei liver stage (PbLuc), transformed with Luciferase, at 10uM
# Type: functional, HepG2
# Settings: tested at 10 uM
row,SMILES,INHIBITION [%]
1,CCNC(=O)[C@@H]1C[C@@H](N)CN1C(=O)Cc1cc(C)ccc1C,11.2
2,CCn1c(C)cc(C(=O)N2CCC(NC(=O)c3ccc(C)o3)CC2)c1C,74
3,COC(=O)COn1c(SC)nc2ccccc2c1=O,48
4,COc1cc(F)c(-n2cnc(CCNC(C)=O)c2)cc1F,4.1
5,CN(C)CCNC(=O)c1sccc1N(C)S(=O)(=O)c1ccc(Cl)cc1,54
6,Cc1ccc(Cl)cc1NC(=O)C1CSc2ncc(C)c(=O)n2C1 (stereo not given),-34.5
7,COc1ccc(C(=O)N2CCCC2c2noc(C(C)C)n2)nn1 (stereo not given),12.255
8,Cc1cccc(CN2CCN3C[C@H](Oc4cncnc4)C[C@H]3C2)n1,37.6
9,Cc1ccc(-c2nnc(SCC(=O)O)n2-c2ccc(C)cc2)cc1,33.5
10,CCc1nnc(NC(=O)CCN2CC=C(c3cnn(C)c3)CC2)s1,60.2
11,Cc1noc(C2CCCN(Cn3cc(Br)cn3)C2)n1 (stereo not given),-12.2
12,O=C([C@H]1CN(Cc2ccccc2F)C[C@H]2OCC[C@@H]12)N1CCCO1,61.9
13,CCc1nc(C)c(C(=O)N[C@@H]2c3ccccc3C[C@@H]2O)o1,-5.22
14,CC(NCc1cnn(C)c1)c1ccc(OCc2nccn2C)cc1 (stereo not given),49.5
15,O[C@@H]1CN(Cc2cccc(F)c2)CC[C@H]1NCc1ccccn1,43.05
16,CN(CC(=O)NCCCOc1ccc(F)cc1)c1ccc(C#N)cn1,3.84
17,Cn1nccc1C1CCN(Cc2ccn(-c3ccccc3)n2)CC1,74.2
18,Cc1nnc(NCc2ccccc2Cl)c(C#N)c1C,49.9
19,COc1cc(S(=O)(=O)N2CCc3ccccc32)cc(C(=O)O)c1OC,48.2
20,CCC(C)N1CCC2(CC1)CN(c1cncnc1)C(=O)CO2 (stereo not given),3.25
21,CC(=O)N1CCCN(C(=O)NCc2ccc(Cl)s2)CC1,25.6
22,CNc1c(NCc2ccco2)c(=O)c1=O,33.5
23,O=C(c1cc(C2CC2)nc2onc(-c3ccccc3)c12)N1CCOCC1,51.7
24,Cc1ccc(CNC2CCc3nc(C(C)C)nn3C2)o1 (stereo not given),-17.7
25,OC1(CNCCc2nc3c(s2)CCCC3)CNCCOC1 (stereo not given),-12.1
26,CCN(CC)c1ncc(CNC2CCc3ncnn3C2)s1 (stereo not given),-17.9
27,CN(C)CCN1CCC2(CCCN(C(=O)C3CCC3)C2)CC1,33
28,CCN1CCN(C2CCN(Cc3nc(CCOC)no3)CC2)C1=O,19.4

row,SMILES,INHIBITION [%]
1,Cc1c(CN(C)C(=O)c2ccnn2C)cnn1C,31.7
2,NS(=O)(=O)CC1CCCN(C(=O)CCCC2CCCC2)C1 (stereo not given),43.8
3,CCOCc1ccc(NC(=O)N2CCCC2c2nncn2C)cc1 (stereo not given),43.7
4,Cc1nnc(NCc2cccc(OCc3ccccn3)c2)c(C#N)c1C,40.1
5,CC1(C(=O)N2CCN(c3cnccn3)CC2)CNCCO1 (stereo not given),36.5
6,N#CC1CCCN(c2ncnc3c2CCN(Cc2ccccc2)CC3)C1 (stereo not given),67.8
7,CN(C)C(=O)CN1CCCC2(CCN(c3ccsc3)C2=O)C1 (stereo not given),40.4
8,CCc1cnc(CN2CCC(O)(c3cc(OC)cc(OC)c3)CC2)o1,11.3
9,O=C(O)CSc1nccc(-c2ccc3c(c2)OCO3)n1,8.51
10,Cc1occc(=O)c1OCC(=O)N1CCc2ccccc2C1,-8.04
11,COCCN(C)C[C@@H]1CN(C(=O)c2ccc(=O)n(C)c2)C[C@@H]1CO,57.2
12,Cc1nc(N2CCCC2)nc2c1CN(C(C)C)CC2,-10.4
13,O[C@@H]1CN(c2nc3ccccc3s2)CC[C@H]1c1ccc2c(c1)OCO2,68.1
14,CS(=O)(=O)N[C@@H]1CN(C(=O)c2ccccn2)C[C@@H]2CCCO[C@@H]21,34.6
15,Cc1nn(C2CCS(=O)(=O)C2)c(C)c1CC(=O)NCc1ccccc1Cl (stereo not given),-8.9
16,Cc1ccc(-c2cc(N)c(=O)n(CC(=O)NC3CCCCC3)n2)s1,55.2
17,COc1ccc(C2CCCN2c2nnc(C)s2)c(OC)c1 (stereo not given),15.5
18,CCOCc1nnc(NCc2cccnc2)o1,-0.897
19,O=C(C1CCC1)N1CCC2(COCc3cnc(-c4cccnc4)nc32)C1 (stereo not given),-40.4
20,Cc1ccc(NC(=O)N2CCCC2)c(OCC2CCCO2)c1 (stereo not given),-8.11
21,Cc1c(C(=O)NC2CCCOC2)nnn1-c1ccc(Cl)cc1F (stereo not given),55.5
22,COCC(c1cccc(C(F)(F)F)c1)N(C)C(=O)c1ccccn1 (stereo not given),-5.285
23,O=C(NCc1ccncc1)C1=NOC2(CCCNC2)C1 (stereo not given),-6.21
24,O=C(C1CCOC1)N1C[C@H]2CN(Cc3ccncc3)C(=O)[C@H]2C1 (stereo not given in full),-22.2
25,CC(C)N1CCCC(Cc2cncc(Br)c2)CC1 (stereo not given),51.5
26,O[C@@H]1CC(CNCC2CCCC2)(COc2cccnc2)C[C@@H]1O (stereo not given in full),-23.9
27,COc1cccc(CN2C[C@@H]3COC[C@]3(CNC(=O)C3CC3)C2)c1,43
